The record followed here is ChEMBL document CHEMBL1961873, “Compounds: GSK PKIS; Assays: Nanosyn kinase panel” (2012).

Where “and” joins values, the source holds several entries; their conditions need not be identical. Equal values may be shown once.

Experiment [1] deals with Calcium/calmodulin-dependent protein kinase type II subunit alpha (Homo sapiens) (UniProt Q9UQM7). Conditions: at 1 µM.
Experiment [2] addresses Calcium/calmodulin-dependent protein kinase type II subunit delta (Homo sapiens) (UniProt Q13557). Conditions: at 0.1 µM.
For experiment [3] the target is unchanged. Conditions: at 1 µM.
Experiment [4] addresses T1, Calcium/calmodulin-dependent protein kinase type IV (Homo sapiens) (UniProt Q16566).
T1 sequence (whole entry): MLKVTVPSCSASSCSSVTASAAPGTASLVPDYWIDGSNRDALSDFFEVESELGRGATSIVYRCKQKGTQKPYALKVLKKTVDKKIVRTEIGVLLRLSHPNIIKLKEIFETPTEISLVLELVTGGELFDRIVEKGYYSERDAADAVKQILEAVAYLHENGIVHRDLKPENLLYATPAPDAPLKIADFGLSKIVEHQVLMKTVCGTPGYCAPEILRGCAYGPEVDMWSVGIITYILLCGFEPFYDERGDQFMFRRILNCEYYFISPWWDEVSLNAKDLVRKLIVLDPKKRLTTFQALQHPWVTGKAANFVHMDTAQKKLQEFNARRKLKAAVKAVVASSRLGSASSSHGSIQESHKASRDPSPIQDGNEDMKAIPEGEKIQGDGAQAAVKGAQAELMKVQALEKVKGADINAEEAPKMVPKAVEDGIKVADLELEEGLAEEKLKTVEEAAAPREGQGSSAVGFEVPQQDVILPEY
Conditions: at 0.1 µM.

In experiment [5] the target is T1, Calcium/calmodulin-dependent protein kinase type IV (Homo sapiens). Conditions: at 1 µM.
Experiment [6] has as its target T2, Serine/threonine-protein kinase Chk1 (Homo sapiens) (UniProt O14757).
T2 sequence (whole entry): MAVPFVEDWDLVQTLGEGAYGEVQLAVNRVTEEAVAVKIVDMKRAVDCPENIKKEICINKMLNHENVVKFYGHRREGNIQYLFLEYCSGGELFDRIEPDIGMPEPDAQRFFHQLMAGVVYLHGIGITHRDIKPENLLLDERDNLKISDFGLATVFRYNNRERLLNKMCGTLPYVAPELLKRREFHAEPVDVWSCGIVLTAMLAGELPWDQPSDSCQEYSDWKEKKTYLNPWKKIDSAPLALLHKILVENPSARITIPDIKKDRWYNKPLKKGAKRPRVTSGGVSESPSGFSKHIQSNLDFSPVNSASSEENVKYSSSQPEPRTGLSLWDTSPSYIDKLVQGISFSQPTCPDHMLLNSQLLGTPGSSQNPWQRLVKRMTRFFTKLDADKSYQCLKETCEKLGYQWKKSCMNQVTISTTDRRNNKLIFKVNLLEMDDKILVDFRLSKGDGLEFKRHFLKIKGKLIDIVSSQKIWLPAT
Conditions: at 0.1 µM.

For experiment [7], the target named is T2, Serine/threonine-protein kinase Chk1 (Homo sapiens). Conditions: at 1 µM.
The target of experiment [8] is Serine/threonine-protein kinase Chk2 (Homo sapiens) (UniProt O96017). Conditions: at 0.1 µM.
Serine/threonine-protein kinase Chk2 (Homo sapiens), sequence (O96017 whole entry): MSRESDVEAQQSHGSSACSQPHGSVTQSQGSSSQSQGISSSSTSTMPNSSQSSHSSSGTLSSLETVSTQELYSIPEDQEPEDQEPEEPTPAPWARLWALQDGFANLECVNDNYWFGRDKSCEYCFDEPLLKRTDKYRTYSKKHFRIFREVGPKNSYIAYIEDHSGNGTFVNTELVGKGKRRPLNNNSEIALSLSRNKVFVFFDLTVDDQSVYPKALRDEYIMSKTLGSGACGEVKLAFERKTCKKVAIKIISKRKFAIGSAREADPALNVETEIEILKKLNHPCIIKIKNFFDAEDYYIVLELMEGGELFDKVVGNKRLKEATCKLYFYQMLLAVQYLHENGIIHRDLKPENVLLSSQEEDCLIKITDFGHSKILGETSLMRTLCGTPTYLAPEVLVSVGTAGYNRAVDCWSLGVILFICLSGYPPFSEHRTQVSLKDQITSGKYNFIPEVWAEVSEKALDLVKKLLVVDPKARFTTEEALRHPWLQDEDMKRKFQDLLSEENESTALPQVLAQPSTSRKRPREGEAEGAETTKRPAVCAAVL
Experiment [9] has the same target. Conditions: at 1 µM.
For experiment [10], the target named is Death-associated protein kinase 1 (Homo sapiens) (UniProt P53355). Conditions: at 0.1 µM.
Death-associated protein kinase 1 (Homo sapiens), sequence (P53355 whole entry, looked up): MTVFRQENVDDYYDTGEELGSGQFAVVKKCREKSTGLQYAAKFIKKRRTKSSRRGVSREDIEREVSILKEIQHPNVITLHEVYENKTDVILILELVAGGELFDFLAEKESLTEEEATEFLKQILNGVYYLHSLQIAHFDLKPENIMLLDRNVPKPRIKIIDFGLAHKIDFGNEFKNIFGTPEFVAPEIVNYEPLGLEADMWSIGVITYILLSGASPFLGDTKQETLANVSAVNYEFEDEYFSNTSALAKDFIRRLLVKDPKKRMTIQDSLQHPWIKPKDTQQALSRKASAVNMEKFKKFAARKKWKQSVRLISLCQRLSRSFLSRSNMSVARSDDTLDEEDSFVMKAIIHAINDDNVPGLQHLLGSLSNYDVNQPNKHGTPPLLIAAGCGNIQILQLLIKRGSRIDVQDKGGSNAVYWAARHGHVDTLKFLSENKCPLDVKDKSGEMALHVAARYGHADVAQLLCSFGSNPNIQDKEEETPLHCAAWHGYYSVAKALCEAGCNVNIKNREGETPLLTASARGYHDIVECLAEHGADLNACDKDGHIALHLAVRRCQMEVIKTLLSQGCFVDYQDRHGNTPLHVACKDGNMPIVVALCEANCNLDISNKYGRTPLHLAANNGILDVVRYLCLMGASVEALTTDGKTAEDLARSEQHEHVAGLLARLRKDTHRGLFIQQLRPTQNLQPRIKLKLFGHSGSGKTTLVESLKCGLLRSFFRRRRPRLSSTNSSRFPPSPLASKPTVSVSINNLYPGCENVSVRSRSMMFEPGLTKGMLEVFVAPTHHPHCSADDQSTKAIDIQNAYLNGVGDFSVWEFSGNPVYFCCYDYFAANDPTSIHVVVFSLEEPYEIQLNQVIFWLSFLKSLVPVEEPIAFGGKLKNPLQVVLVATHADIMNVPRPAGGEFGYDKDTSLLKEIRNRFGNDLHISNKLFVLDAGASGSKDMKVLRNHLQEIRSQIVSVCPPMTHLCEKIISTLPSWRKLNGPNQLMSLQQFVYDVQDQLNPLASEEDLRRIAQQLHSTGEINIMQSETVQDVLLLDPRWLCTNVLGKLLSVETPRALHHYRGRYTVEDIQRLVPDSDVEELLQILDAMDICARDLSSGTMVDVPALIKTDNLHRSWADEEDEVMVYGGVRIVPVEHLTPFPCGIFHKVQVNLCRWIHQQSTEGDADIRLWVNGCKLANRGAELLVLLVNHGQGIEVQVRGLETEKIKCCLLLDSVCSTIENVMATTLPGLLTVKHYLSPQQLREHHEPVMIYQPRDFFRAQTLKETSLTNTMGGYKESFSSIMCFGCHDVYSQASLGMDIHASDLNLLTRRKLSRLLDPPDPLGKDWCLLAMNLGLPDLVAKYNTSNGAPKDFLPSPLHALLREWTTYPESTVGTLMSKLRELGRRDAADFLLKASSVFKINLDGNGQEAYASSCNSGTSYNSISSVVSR
For experiment [11] the target is unchanged. Conditions: at 1 µM.
Experiment [12] concerns the target T3, Serine/threonine-protein kinase DCLK2 (Homo sapiens) (UniProt Q8N568).
T3 sequence (whole entry): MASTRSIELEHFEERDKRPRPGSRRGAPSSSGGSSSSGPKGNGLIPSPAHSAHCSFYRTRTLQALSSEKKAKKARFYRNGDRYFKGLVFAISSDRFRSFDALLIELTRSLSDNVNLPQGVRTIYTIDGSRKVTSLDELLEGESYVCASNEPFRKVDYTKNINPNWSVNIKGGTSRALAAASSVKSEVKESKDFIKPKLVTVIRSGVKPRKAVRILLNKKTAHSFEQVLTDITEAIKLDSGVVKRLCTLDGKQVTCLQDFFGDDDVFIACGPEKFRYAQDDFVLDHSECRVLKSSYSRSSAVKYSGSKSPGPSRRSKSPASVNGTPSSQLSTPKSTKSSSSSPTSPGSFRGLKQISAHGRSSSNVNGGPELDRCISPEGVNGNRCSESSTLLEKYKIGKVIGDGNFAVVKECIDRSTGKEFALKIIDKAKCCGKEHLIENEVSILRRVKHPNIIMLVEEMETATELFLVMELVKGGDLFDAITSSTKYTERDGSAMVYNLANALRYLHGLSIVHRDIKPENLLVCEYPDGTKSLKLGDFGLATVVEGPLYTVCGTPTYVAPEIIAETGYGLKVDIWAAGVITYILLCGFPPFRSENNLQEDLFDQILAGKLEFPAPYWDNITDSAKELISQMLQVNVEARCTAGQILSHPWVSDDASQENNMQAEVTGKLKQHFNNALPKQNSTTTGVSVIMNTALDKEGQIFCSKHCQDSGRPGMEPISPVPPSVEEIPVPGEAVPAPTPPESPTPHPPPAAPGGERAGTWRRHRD
Conditions: at 0.1 µM.

Experiment [13] addresses T3, Serine/threonine-protein kinase DCLK2 (Homo sapiens). Conditions: at 1 µM.
Experiment [14] concerns the target MAP kinase-activated protein kinase 2 (Homo sapiens) (UniProt P49137). Conditions: at 0.1 µM.
The target is the same in experiment [15]. Conditions: at 1 µM.
Experiment [16] has as its target MAP kinase-activated protein kinase 3 (Homo sapiens) (UniProt Q16644). Conditions: at 0.1 µM.
For experiment [17] the target is unchanged. Conditions: at 1 µM.
In experiment [18] the target is Serine/threonine-protein kinase MARK1 (Homo sapiens) (UniProt Q9P0L2). Conditions: at 0.1 µM.
Serine/threonine-protein kinase MARK1 (Homo sapiens), sequence (Q9P0L2 whole entry, looked up): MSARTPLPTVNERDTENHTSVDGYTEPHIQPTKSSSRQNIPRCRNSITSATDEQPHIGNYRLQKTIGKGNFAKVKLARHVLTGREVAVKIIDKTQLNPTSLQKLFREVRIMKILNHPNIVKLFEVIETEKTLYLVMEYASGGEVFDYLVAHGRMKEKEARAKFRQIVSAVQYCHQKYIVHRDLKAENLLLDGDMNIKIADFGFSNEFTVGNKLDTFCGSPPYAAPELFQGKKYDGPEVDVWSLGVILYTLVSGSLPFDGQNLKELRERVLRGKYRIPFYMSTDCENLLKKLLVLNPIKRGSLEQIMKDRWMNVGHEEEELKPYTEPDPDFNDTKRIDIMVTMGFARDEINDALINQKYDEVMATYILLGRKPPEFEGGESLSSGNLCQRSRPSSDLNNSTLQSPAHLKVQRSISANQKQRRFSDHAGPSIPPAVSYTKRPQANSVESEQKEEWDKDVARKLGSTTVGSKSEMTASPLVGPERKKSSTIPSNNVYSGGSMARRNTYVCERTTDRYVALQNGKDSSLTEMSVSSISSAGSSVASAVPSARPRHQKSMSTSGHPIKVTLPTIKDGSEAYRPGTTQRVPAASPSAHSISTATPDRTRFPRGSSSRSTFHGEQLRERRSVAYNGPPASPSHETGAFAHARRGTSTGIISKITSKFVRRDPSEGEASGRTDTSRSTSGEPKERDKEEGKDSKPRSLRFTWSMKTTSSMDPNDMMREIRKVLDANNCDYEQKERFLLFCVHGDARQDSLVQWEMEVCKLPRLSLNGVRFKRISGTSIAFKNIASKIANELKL
For experiment [19] the target is unchanged. Conditions: at 1 µM.
For experiment [20], the target named is MAP/microtubule affinity-regulating kinase 3 (Homo sapiens) (UniProt P27448). Conditions: at 0.1 µM.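 Further: mean percent inhibition of MARK3 kinase activity, measured within the GSK PKIS screening panel.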
MAP/microtubule affinity-regulating kinase 3 (Homo sapiens), sequence (P27448 whole entry, looked up): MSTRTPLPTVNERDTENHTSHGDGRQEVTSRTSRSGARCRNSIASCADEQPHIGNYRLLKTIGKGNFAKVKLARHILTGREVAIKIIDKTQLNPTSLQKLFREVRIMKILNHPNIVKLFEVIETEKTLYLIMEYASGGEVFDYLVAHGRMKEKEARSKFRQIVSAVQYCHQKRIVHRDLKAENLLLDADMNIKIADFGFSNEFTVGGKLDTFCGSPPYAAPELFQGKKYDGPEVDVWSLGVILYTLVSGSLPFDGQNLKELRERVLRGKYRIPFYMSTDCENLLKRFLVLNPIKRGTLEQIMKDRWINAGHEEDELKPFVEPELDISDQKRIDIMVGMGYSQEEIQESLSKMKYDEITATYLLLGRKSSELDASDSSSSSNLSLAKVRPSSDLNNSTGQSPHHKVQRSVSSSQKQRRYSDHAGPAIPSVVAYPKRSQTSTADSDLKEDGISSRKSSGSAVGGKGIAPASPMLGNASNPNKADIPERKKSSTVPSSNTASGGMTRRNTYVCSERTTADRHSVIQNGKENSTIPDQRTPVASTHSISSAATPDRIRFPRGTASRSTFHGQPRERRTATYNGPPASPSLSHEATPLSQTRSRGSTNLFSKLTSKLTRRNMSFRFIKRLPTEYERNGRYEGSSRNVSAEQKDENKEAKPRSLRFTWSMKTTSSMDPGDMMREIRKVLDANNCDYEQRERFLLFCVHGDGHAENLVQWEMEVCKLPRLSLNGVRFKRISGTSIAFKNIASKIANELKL

MAP kinase-activated protein kinase 2 (Homo sapiens), sequence (P49137 whole entry, looked up): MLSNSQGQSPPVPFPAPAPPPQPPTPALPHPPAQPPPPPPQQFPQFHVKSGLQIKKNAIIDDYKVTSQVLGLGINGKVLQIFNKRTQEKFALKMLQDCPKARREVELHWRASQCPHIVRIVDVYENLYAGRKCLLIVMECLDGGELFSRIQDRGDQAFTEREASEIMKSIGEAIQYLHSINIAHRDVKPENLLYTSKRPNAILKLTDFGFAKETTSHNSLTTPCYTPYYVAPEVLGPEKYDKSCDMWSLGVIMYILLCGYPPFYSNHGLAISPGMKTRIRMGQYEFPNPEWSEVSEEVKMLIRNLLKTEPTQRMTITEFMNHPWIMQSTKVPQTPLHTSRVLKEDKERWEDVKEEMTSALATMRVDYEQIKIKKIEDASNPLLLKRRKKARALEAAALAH
Calcium/calmodulin-dependent protein kinase type II subunit delta (Homo sapiens), sequence (Q13557 whole entry): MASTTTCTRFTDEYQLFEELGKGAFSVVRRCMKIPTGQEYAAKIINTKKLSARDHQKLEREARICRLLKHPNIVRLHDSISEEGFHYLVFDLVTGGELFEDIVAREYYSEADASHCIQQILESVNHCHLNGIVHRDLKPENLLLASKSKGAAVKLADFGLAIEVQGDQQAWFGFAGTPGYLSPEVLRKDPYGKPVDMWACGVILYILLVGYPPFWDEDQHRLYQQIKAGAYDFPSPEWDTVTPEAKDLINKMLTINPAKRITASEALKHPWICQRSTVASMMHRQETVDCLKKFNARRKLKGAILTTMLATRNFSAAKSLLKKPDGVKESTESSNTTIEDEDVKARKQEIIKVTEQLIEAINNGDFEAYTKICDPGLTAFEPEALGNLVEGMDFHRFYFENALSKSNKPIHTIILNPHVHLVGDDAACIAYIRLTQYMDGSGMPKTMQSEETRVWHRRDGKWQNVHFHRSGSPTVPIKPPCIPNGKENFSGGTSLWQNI
MAP kinase-activated protein kinase 3 (Homo sapiens), sequence (Q16644 whole entry, looked up): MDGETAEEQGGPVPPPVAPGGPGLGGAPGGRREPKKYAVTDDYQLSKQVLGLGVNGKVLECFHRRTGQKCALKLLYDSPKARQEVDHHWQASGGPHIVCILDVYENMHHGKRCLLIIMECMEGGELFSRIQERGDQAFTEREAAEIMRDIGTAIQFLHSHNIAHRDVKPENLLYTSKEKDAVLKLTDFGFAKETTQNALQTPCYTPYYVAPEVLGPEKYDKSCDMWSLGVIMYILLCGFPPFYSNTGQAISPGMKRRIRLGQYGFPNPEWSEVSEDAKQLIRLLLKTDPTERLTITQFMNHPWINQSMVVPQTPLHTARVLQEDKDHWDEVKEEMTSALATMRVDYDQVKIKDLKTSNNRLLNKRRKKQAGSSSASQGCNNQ

With `COC(=O)Nc1nc2ccc(Oc3ccc(NC(=O)Nc4cc(C(F)(F)F)ccc4F)cc3)cc2s1`, the inhibition in [1] is 0.75%; in [2], 0.25%; in experiment [3], 1.63%; in [4], 0.98%; in experiment [5], 2.48%; in experiment [6], -6.7%. In addition, the inhibition in [7] was 0.48%; in [8] it was -0.62%; in experiment [9] it was -0.04%; in experiment [10], -0.48%; in experiment [11] it was -1.22%; in experiment [12], -1.5%. Also, the inhibition was -7.94% in experiment [13]; 0.26% in experiment [14]; -0.42% in experiment [15]; 7.74% in [16]; 20.3% in experiment [17]; 0.76% in [18]. Also, the results for the inhibition in [19] and in [20] were 0.29% and 0.41%, respectively.

Take `CNC(=O)c1sc(-n2cnc3cc(OC)c(OC)cc32)cc1OCc1ccccc1C(F)(F)F`: the inhibition in experiment [1] is -0.49%; in experiment [2] it was 3.02%; in experiment [3], 0.51%; in experiment [4] it was 0.67%; in experiment [5], -0.52%; in experiment [6], 2.9%. Moreover, the inhibition in experiment [7] stood at 3.46%; in [8] it was 2.9%; in experiment [9], 2.7%; in experiment [10], 5.53%; in experiment [11] it was 3%; in experiment [12], 0.25%. Also, the inhibition in [13] came to 2.29%; in experiment [14], 1.17%; in [15] it was 1.2%; in [16], 3.3%; in [17] it was 2.78%; in experiment [18], 2.03%. The inhibition in experiment [19] is 4.3%; in [20], 0.78%.

Regarding `COc1cc(N2CCN(C(C)C)CC2)ccc1Nc1nc(Nc2cccc3ncccc23)c2cc[nH]c2n1`, the inhibition was 1.11% in experiment [1]; -0.04% in experiment [2]; 9.94% in experiment [3]; 1.22% in experiment [4]; 4.44% in experiment [5]; 0.3% in experiment [6]. Besides, the inhibition was 1.78% in experiment [7]; -0.49% in experiment [8]; 4.32% in [9]; -1.26% in experiment [10]; -1.59% in [11]; -1.36% in [12]. In addition, the inhibition in [13] is -0.27%; in experiment [14], -0.17%; in experiment [15], -0.87%; in experiment [16], -0.09%; in experiment [17], 0.19%; in experiment [18], 0.48%. Also, the inhibition in [19] turned out to be 2.18%; in experiment [20] it was 0.2%.

On to `O=C(O[C@H]1CN[C@H](C#Cc2cc3ncnc(Nc4ccc5c(ccn5Cc5cc(F)ccc5F)c4)c3s2)C1)N1CCOCC1`, for which the inhibition in [1] was 3.57%; in experiment [2], 4.06%; in experiment [3], 3.62%; in [4], 0.33%; in experiment [5], 1.34%; in [6] it was -1.01%. Moreover, the inhibition in [7] was -1.69%; in experiment [8], -0.02%; in experiment [9], 6.4%; in [10], -3.56%; in [11], -3.4%; in experiment [12], 1.07%. Further, the inhibition in [13] was -1.18%; in experiment [14], -0.3%; in experiment [15] it was -1.2%; in experiment [16], -1.09%; in experiment [17], -1.03%; in experiment [18], 4.09%. The inhibition in experiment [19] was determined as 3.3%; in experiment [20] it was 1.37%.

For `CN1CCN(Cc2ccc(-c3cc4ncnc(Nc5ccc(OCc6cccc(F)c6)c(Cl)c5)c4s3)o2)CC1`, the inhibition in [1] was 5.07% and 4.38%; in experiment [2] it was 1.16% and 3.96%; in [3], 3.36% and 5.38%; in [4] it was -0.07% and -1.54%; in [5], 2.1% and 1.05%; in experiment [6], 8.64% and 3.56%. The inhibition in [7] was 7.78% and 8.12%; in experiment [8] it was 9.39% and 5.57%; in experiment [9] it was 28.6% and 26.4%; in [10], 9.3% and 6.62%; in experiment [11], 8.26% and 8.39%; in [12], -1.96% and 1.28%. The inhibition in experiment [13] was -0.55% and 0.13%; in experiment [14], 3.34% and 2.08%; in experiment [15], 3.32% and 2.11%; in [16], 10.6% and 4.26%; in experiment [17], 13% and 4.01%; in [18] it was 2.62% and 3.44%. Besides, the inhibition is 6.17% and 6% in experiment [19]; 1.67% and 1.64% in experiment [20].

Turning to `CN(C)CCNC(=O)Nc1ccc(N(C)c2ccnc(Nc3ccc(CS(C)(=O)=O)cc3)n2)cc1`, the inhibition is 4.63% in [1]; 4.54% in experiment [2]; 5.02% in experiment [3]; 0.83% in experiment [4]; -0.68% in experiment [5]; 3.83% in [6]. Besides, the inhibition in [7] came to 0.79%; in [8], 3.72%; in experiment [9], 11.9%; in [10], 3.93%; in experiment [11], 4.89%; in [12], 2.39%. For the same compound, the inhibition in [13] amounted to 1.2%; in experiment [14], 1.53%; in experiment [15], 1.45%; in [16], 2.22%; in experiment [17], 2.99%; in experiment [18], 4.47%. The inhibition stood at 9.32% in [19] and 6.51% in experiment [20].
